Assay results as given in PubChem BioAssay (NCATS).
“And” between values parts separate entries of the source, which are not always exact repeats. Identical values can stand only once.

assay: qHTS profiling for inhibitors of Plasmodium falciparum (DD2) proliferation (AID 743323); details: lower = more inhibition; at 28.7 µM (top of the series) unless noted
How it was run: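 Parasite proliferation measured via DNA-dye fluorescence, as uninfected erythrocytes lack DNA. Cultures at 0.3% parasitemia and 2.5% hematocrit incubated 72 h with compound; signal scaled between vehicle and 0.29 uM artemisinin wells.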

**Q.** With Cc1cccc(-c2[nH]ncc2-c2ccc3ncccc3n2)n1 as the compound, how does the activity, percent of control read?
**A.** 107% [at 57.5 µM]

**Q.** Which activity, percent of control does the source give for Nc1nc(Cl)nc2c1ncn2[C@H]1C[C@H](O)[C@@H](CO)O1 here?
**A.** 93.6% [at 57.5 µM]

**Q.** With Nc1cccc2c1CN(C1CCC(=O)NC1=O)C2=O (configuration not stated) as the compound, how does the activity, percent of control read?
**A.** 89.3% [at 57.5 µM] and 104% [at 57.5 µM]

**Q.** With Cc1ccc(NC(=O)c2ccc(CN3CCN(C)CC3)cc2)cc1Nc1nccc(-c2cccnc2)n1 as the compound, how does the activity, percent of control read?
**A.** 7.63%

**Q.** With Cc1cccc(C)c1OCC(=O)N[C@@H](Cc1ccccc1)[C@@H](O)C[C@H](Cc1ccccc1)NC(=O)[C@H](C(C)C)N1CCCNC1=O as the compound, how does the activity, percent of control read?
**A.** 0.873%

**Q.** With CCOC(=O)C1=C(O)C(=O)N(Cc2ccccc2)C1 as the compound, how does the activity, percent of control read?
**A.** 82.3%

**Q.** For S=c1nc[nH]c2nc[nH]c12, which activity, percent of control is on record?
**A.** 88.8% [at 57.5 µM]

**Q.** With COc1cc(Nc2c(C#N)cnc3cc(OCCCN4CCN(C)CC4)c(OC)cc23)c(Cl)cc1Cl as the compound, how does the activity, percent of control read?
**A.** 4.4%

**Q.** Which activity, percent of control does the source give for CC(C)C[C@H](NC(=O)[C@H](Cc1ccccc1)NC(=O)c1cnccn1)B(O)O here?
**A.** -0.17%

**Q.** Which activity, percent of control does the source give for CN(C)c1ccc2nc3ccc(=[N+](C)C)cc-3sc2c1 here?
**A.** 3.2% [at 57.5 µM]

**Q.** For CCc1nc(N)nc(N)c1-c1ccc(Cl)cc1, which activity, percent of control is on record?
**A.** 90.3%

**Q.** With CCN(CCO)CCCC(C)Nc1ccnc2cc(Cl)ccc12 (configuration not stated) as the compound, how does the activity, percent of control read?
**A.** 105% and 9.47%
